The results in this text go back to PubChem BioAssay (Tox21).

Results filed as inconclusive are left out. Values without a mark were called inactive. Calls of active or inactive are those of the source. Unless noted, calls follow the shape of the dose curve; as a rule, active = well fitted curve in the direction sought with a large enough effect in the repeat runs; inconclusive = weak or mixed curves; inactive = no such curve, though single readings can be large; an effect the other way counts as inactive or inconclusive.

Assay [1] is described as follows: qHTS assay to identify small molecule antagonists of the glucocorticoid receptor (GR) signaling pathway - cell viability counter screen (AID 720693). Also: nearly all actives have a fitted effect of over 55% in size. For orientation: Quantitative high-throughput screening tests each substance at several concentrations.
The nature of assay [2]: qHTS assay for identifying genotoxic compounds that show differential cytotoxicity against isogenic chicken DT40 cell lines with known DNA damage response pathways - wild type cell line (AID 743012). Also: nearly all actives have a fitted effect of over 60% in size. Also: potency is read from the fitted curve at half-maximal effect. The method in brief: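 Cells (DT40 wild type, 300/well) are treated with DMSO-dissolved compounds after a ~0.5 h pre-incubation and kept 40 h at 37 C/5% CO2. Viability is then measured by CellTiter-Glo luminescence following 30 min at room temperature.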

A short description of assay [3]: qHTS assay for identifying genotoxic compounds that show differential cytotoxicity against isogenic chicken DT40 cell lines with known DNA damage response pathways - Rev3 mutant cell line (AID 743014). Also: nearly all actives have a fitted effect of over 55% in size. Also: potency is read from the fitted curve at half-maximal effect.
A short description of assay [4]: qHTS assay for identifying genotoxic compounds that show differential cytotoxicity against isogenic chicken DT40 cell lines with known DNA damage response pathways - Rad54/Ku70 mutant cell line (AID 743015). Also: nearly all actives have a fitted effect of over 60% in size. Also: potency is read from the fitted curve at half-maximal effect.
The nature of assay [5]: qHTS assay to identify small molecule antagonists of the androgen receptor (AR) signaling pathway - cell viability counter screen (AID 743033; also: nearly all actives have a fitted effect of over 45% in size).
A short description of assay [6]: qHTS assay to identify small molecule antagonists of the androgen receptor (AR) signaling pathway using the MDA cell line - cell viability counter screen (AID 743041; also: nearly all actives have a fitted effect of over 45% in size). In short, it runs like this: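 MDA-kb2 AR-luc cells (MMTV-luciferase, AR/GR responsive) treated with compounds plus R1881 agonist for 16 h at 37C. CellTiter-Fluor added at 15.5 h; fluorescence read after 30 min in the same wells.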

The nature of assay [7]: qHTS assay to identify small molecule antagonists of the thyroid receptor (TR) signaling pathway (AID 743065). Also: nearly all actives have a fitted effect of over 55% in size. In short, it runs like this: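 GH3.TRE-Luc rat pituitary cells (two TREs driving luciferase) were dosed with compound, then stimulated with 1 nM T3 (final) for 23.5 h at 37 C. ONE-Glo luminescence was the read-out, with CellTiter-Fluor fluorescence as the cytotoxicity counter-screen.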

The test system of assay [8] is thyroid hormone receptor (rat, GH3 cells). Nature of the assay: qHTS assay to identify small molecule agonists of the thyroid receptor (TR) signaling pathway (AID 743066; calls by dose curve).
Assay [9] can be described thus: qHTS assay to identify small molecule antagonists of the estrogen receptor alpha (ER-alpha) signaling pathway - cell viability counter screen (AID 743074; calls by dose curve;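 also: HEK293 cells carrying ER-alpha-UAS-bla reporter stimulated with 17beta-estradiol; nearly all actives have a fitted effect of over 45% in size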).
The target of assay [10] is Estrogen receptor (Homo sapiens) (UniProt P03372). Nature of the assay: qHTS assay to identify small molecule agonists of the estrogen receptor alpha (ER-alpha) signaling pathway (AID 743075; calls by dose curve).
Estrogen receptor (Homo sapiens), sequence (P03372 whole entry, looked up): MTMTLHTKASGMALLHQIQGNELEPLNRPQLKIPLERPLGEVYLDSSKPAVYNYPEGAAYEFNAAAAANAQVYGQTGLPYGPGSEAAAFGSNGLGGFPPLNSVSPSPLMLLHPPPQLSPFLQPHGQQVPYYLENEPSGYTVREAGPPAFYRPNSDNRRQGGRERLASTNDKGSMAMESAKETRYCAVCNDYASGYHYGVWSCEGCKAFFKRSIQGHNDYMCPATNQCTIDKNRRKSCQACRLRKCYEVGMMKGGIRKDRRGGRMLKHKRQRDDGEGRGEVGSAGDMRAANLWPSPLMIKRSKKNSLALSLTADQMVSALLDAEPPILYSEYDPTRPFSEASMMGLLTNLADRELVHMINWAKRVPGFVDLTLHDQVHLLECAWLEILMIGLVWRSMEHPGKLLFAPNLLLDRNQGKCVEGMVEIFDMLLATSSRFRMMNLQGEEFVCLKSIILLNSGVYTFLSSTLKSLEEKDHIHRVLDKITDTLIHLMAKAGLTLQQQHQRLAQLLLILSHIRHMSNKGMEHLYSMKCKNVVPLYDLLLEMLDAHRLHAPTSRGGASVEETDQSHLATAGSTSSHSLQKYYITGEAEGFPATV
Assay [11] has the same target. In words: qHTS assay to identify small molecule agonists of the estrogen receptor alpha (ER-alpha) signaling pathway using the BG1 cell line (AID 743079). Also: nearly all actives have a fitted effect of over 20% in size. The conditions noted are these: BG1Luc4E2 cells, ERE-luciferase agonist, 22 h.
Assay [12] can be described thus: qHTS assay to identify small molecule antagonists of the estrogen receptor alpha (ER-alpha) signaling pathway using the BG1 cell line (AID 743080; calls by dose curve;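 also: BG1 cells stimulated with 17beta-estradiol alongside compound; nearly all actives have a fitted effect of over 25% in size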). The method in brief:
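Luminescence from a 4×ERE-luciferase reporter in BG1-Luc-4E2 cells served as read-out. Cells, pre-cultured 5 days in stripped-serum phenol-red-free medium, were exposed to compound with 17beta-estradiol co-stimulation for 21.5 h at 37 C.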

Assay [13] is described as follows: qHTS assay to identify small molecule antagonists of the estrogen receptor alpha (ER-alpha) signaling pathway using the BG1 cell line - cell viability counter screen (AID 743081).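 Also: compound given together with 17beta-estradiol as the ER stimulus; nearly all actives have a fitted effect of over 45% in size.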
Assay [14] deals with Aromatase (Homo sapiens) (UniProt P11511). Nature of the assay: qHTS assay to identify aromatase inhibitors (AID 743083). Also: nearly all actives have a fitted effect of over 55% in size.
Aromatase (Homo sapiens), sequence (P11511 whole entry, looked up): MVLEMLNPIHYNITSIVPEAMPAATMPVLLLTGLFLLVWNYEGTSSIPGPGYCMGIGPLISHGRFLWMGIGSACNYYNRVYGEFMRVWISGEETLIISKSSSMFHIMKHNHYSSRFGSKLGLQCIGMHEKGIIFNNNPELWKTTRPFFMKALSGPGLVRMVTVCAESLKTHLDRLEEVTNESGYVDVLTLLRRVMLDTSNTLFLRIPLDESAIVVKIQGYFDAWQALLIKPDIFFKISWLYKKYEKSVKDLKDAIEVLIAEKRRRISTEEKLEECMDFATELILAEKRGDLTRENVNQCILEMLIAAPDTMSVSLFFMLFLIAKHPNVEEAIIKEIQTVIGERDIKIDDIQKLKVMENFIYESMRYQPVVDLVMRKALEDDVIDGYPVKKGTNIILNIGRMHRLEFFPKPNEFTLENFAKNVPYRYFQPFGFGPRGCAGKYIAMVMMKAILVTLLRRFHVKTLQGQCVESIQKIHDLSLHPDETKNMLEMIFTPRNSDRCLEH
A short description of assay [15]: qHTS assay to identify aromatase inhibitors - cell viability counter screen (AID 743084).
The target in assay [16] is Estrogen receptor (Homo sapiens) (UniProt P03372). In words: qHTS assay to identify small molecule antagonists of the estrogen receptor alpha (ER-alpha) signaling pathway (AID 743069; active = well fitted curve in the direction sought with a large enough effect in the signal ratio in the repeat runs, not every such curve was filed as active; the % refers to the signal ratio). The method in brief: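 HEK293 ER-alpha-UAS-bla GripTite cells, held overnight in 2% charcoal-stripped FBS, 5,000 cells/well, preincubated 4 h, then compound plus 17beta-estradiol for 18 h at 37C. Beta-lactamase read by LiveBLAzer B/G FRET substrate, 2 h at room temperature.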

Assay [17] in a line: qHTS assay to identify small molecule antagonists of the thyroid receptor (TR) signaling pathway - cell viability counter screen (AID 743064). Also: nearly all actives have a fitted effect of over 50% in size. In short, it runs like this:
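In-well cytotoxicity read by CellTiter-Fluor (30 min, 37 C) following 23.5 h exposure of GH3 cells bearing a TRE-luciferase sensor. Compounds were added alongside 1 nM (final) T3 to drive TR transactivation.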
% is scaled to controls: 0 for no effect and ±100 for the full control effect.

Turning to `COP(=O)(OC)O/C(C)=C/C(=O)N(C)C`, the Potency entry in [1], in assay [2], in [3], in assay [4], in [5] and in assay [6] was “inactive” throughout. The Potency entry in assay [7], in [8], in assay [9], in assay [10], in assay [12] and in assay [13] was “inactive” each time. Further, the Potency entry in assay [14] and in assay [15] was “inactive” each time. In [11] (at 95 µM (top of the series)), the activation is -7.62%.

As for `N#CN=C1SCCN1Cc1ccc(Cl)nc1`, the Potency entry in assay [1], in assay [2], in assay [3], in assay [5], in assay [6] and in assay [7] was “inactive” throughout. In addition, the Potency entry in assay [8], in assay [10], in [12], in assay [13], in assay [14] and in assay [15] was “inactive” in each case. Moreover, in assay [11] (at 70.3 µM (top of the series)), the activation was -2.73%.

For `O=CCCl`, the Potency entry in assay [1], in assay [5], in assay [6], in [7], in [8] and in assay [16] was “inactive” in each case. The Potency entry in assay [9], in assay [10], in assay [12], in assay [13], in assay [14] and in assay [15] was “inactive” in each case. Also, the Potency in assay [2] is 19.3 µM (active); in [3], 0.217 µM (active); in [4], 27.3 µM (active). Further, in [11] (at 70.3 µM (top of the series)), the activation was 14.1%.

With `CCCCCCCCBr`, the Potency result in [1], in assay [2], in assay [3], in assay [4], in assay [5] and in assay [6] was “inactive” throughout. In addition, the Potency entry in assay [17], in assay [9], in assay [13], in [14] and in [15] was “inactive” each time.

Turning to `N#CN`, the Potency entry in [1], in assay [2], in assay [3], in [5], in assay [6] and in [17] was “inactive” each time. Moreover, the Potency result in assay [7], in [8], in [16], in assay [9], in assay [10] and in assay [12] was “inactive” each time. Moreover, the Potency result in assay [13], in assay [14] and in [15] was “inactive” in each case. Moreover, the activation is -14.8% in [11] (at 70.3 µM (top of the series)) and -1.65% in [11] (at 260 µM (top of the series)).

Turning to `COc1cc(CC(C)N)cc(OC)c1OC` (centres undefined), the Potency entry in assay [1], in assay [2], in assay [3], in assay [4], in [5] and in assay [17] was “inactive” throughout. For the same compound, the Potency entry in assay [7], in assay [8], in assay [16], in assay [10], in [12] and in [14] was “inactive” in each case. Further, the Potency result in assay [15] is “inactive”. In addition, the activation in assay [11] (at 95 µM (top of the series)) was -7.73%.

For the compound `CCOC(=O)COc1ccc(Cl)cc1Cl`, the Potency result in assay [1], in assay [2], in assay [3], in [4], in [5] and in assay [17] was “inactive” each time. The Potency entry in assay [8], in [9] and in assay [13] was “inactive” in each case.

On to `Clc1nc(Cl)nc(Nc2ccccc2Cl)n1`, for which the Potency entry in assay [1], in assay [2], in assay [3], in [4], in assay [5] and in [8] was “inactive” throughout. Besides, the Potency entry in [16], in assay [10], in [12], in assay [13], in [14] and in assay [15] was “inactive” in each case. In assay [11] (at 70.3 µM (top of the series)), the activation is 9.21%.

For the compound `BrCC1CO1` (centres undefined), the Potency result in assay [1], in assay [2], in assay [4], in assay [5], in assay [6] and in assay [8] was “inactive” each time. Also, the Potency result in assay [16], in assay [9], in [10], in assay [12], in [13] and in [14] was “inactive” each time. Also, in assay [15], the Potency entry was “inactive”. The Potency in assay [3] is 61.4 µM (active). Also, in assay [11] (at 95 µM (top of the series)), the activation is 8.58%.

Turning to `CC(Cc1ccccc1)NCCn1cnc2c1c(=O)n(C)c(=O)n2C` (centres undefined), the Potency entry in assay [1], in [3], in assay [5], in assay [6], in assay [7] and in [8] was “inactive” throughout. The Potency entry in assay [10], in [13] and in assay [14] was “inactive” each time. In assay [2], the Potency was 67.7 µM (active). Further, in assay [11] (at 70.3 µM (top of the series)), the activation was -17.2%.
